Experimental data reported in the supplement of paper PMC10338343.
± gives the standard deviation. In all, about 8,200 sequences were measured (“pre-steady-state target cleavage rate”: median about 0.024, highest 2% from about 1.3 on). This excerpt belongs to a sample that is enriched for the highest values.

Tested on: MIWI (PIWIL1) piRISC loaded with L1MC piRNA (30 nt)
Test: pre-steady-state target cleavage rate (min^-1); MIWI and MILI are mouse PIWI proteins and EfPiwi is from a freshwater sponge; tags in brackets are library labels; higher = faster piRNA-guided slicing of the target
Conditions: guide: L1MC piRNA 5'p-UAACUAAAUACUAUGCAAGCUGUAGGUCCU
Experimental: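 Cleave-'n-Seq: a library of target RNAs (target site embedded in constant flanks, ACAGCATTCCGCGTTAGTGATATCCG... 5' flank; DNA-blocked outside the site) at 0.1 nM was incubated with 1 nM active mouse MILI or MIWI piRISC (synthetic 5'-monophosphorylated piRNA guide) with or without 500 nM mouse GTSF1 at 33 °C for 1 min to 16 h. Uncleaved targets were sequenced and normalised to non-target controls, and the pooled three trials were fitted to a burst-and-steady-state model to give the pre-steady-state cleavage rate (min^-1; k3 is constrained to at most 1e-4). Sequence is the target site only; target names encode pairing extent (gX:gY) and contiguous / 1-mismatch / 2-mismatch / bulge geometry. Fits with R² ≤ 0 are excluded.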

[1] = auxiliary factor: 500 nM mouse GTSF1
[2] = auxiliary factor: none (no GTSF1)

Sequence | pre-steady-state target cleavage rate [1] | pre-steady-state target cleavage rate [2]
UCCUGCUACACCAUGCAUAGUAUUUAGUUA | 0.783 ± 0.035 | 0.00793 ± 0.002
UCCUCCUACAGCUUGGAUAGUAUUUAGAUA | 0.372 ± 0.039 | 0.00865 ± 0.0019
UCCACCAACAGCAUGCAUAGUAUUUAGUUA | 0.943 ± 0.032 | 0.0211 ± 0.0046
UCCUGGAUCAGCUAGCAUAGUAUUUAGAUA | 0.226 ± 0.026 | 0.00546 ± 0.0022
UCCUGGAUGUGCUUGCAUUGUUUUUAGUUA | 0.0048 ± 0.0031 | –
UCCUGCUACAGGUUGCAUAGUAUUUACAAA | 0.117 ± 0.028 | –
UGGACCUACUGCUUGGAUAGUAUUUAGUUA | 1.65 ± 0.072 | 0.0542 ± 0.0088
UGGACCUACACGUUGCAUAGUAUUUACAAA | 0.103 ± 0.013 | –
UCCUGGAUGUCCUUGCAUAGUAGUUAGUUA | 0.00603 ± 0.0046 | 0.00268 ± 0.0023
AGGACCUACAGCUUGGAUAGUAUUUUGUUA | 1.05 ± 0.077 | 0.0416 ± 0.0083
UCCACUCUACAGCUUGCAUAGUAUUUAGUUA | 0.884 ± 0.029 | 0.0688 ± 0.012
UGGACCUACAGCUUGCAUGUAUUUAGUUA | 0.353 ± 0.055 | 0.00423 ± 0.0025
UCCACCUACAGCUUGCAUAGUAUUUCAGUUA | 0.691 ± 0.081 | 0.0139 ± 0.0037
UCCUCCUACAGCUUCGAUAGUAUUUAGUAA | 0.263 ± 0.031 | –
ACGACCUACAGCAUGCAUAGUAUUUAGUUA | 1.43 ± 0.053 | 0.082 ± 0.021
UCGACCUACUGCUUGCAAAGUAUUUAGUUA | 1.33 ± 0.037 | 0.051 ± 0.01
UCCUCCCUACAGCUUGCAUAGUAUUUAGUUA | 1.09 ± 0.038 | 0.075 ± 0.016
UCCACCUACAGCUUUGCAUAGUAUUUAGUUA | 0.885 ± 0.054 | 0.0278 ± 0.0062
UCCUGGAUGAGCUUGCUUAGUUUUUAGUUA | 0.0242 ± 0.0064 | 0.00971 ± 0.0022
UGGAGCUACAGCUUGGAUAGUAUUUAGUUA | 1.11 ± 0.083 | 0.0533 ± 0.0083
UCCUGGAUGUGCAUGCAUUGUAUUUAGUUA | 0.00495 ± 0.0033 | –

Sequence | pre-steady-state target cleavage rate [1] | pre-steady-state target cleavage rate [2]
UGGACCUACAGCUCUGCAUAGUAUUUAGUUA | 1.56 ± 0.11 | 0.0566 ± 0.014
UCCUGGAUCACCAUGCAUAGUAUUUAGUUA | 0.0303 ± 0.0068 | –
UCGACCUACAGCUUGCAUAGUAUUAUAGUUA | 1.32 ± 0.076 | 0.0387 ± 0.007
UCCUGGAACUGCUAGCAUAGUAUUUAGUUA | 0.534 ± 0.037 | 0.00949 ± 0.0035
UCCUGCCACAGCUUGCAUAGUAUUUAGUUA | 1.2 ± 0.051 | 0.0769 ± 0.013
ACGUCCUACAGCUUGCAUAGUAUUUAGUUA | 1.52 ± 0.055 | 0.0835 ± 0.013
UCCUCCUACAGUUGCAUAGUAUUUAGUUA | 0.742 ± 0.046 | 0.00376 ± 0.0017
UCCACCUACAGCUCUGCAUAGUAUUUAGUUA | 0.862 ± 0.063 | 0.0214 ± 0.0048
AGGCACCUACAGCUUGCAUAGUAUUUAGUUA | 2.18 ± 0.8 | 2.2 ± 1.8
UCGACCAACAGCUUGCAAAGUAUUUAGUUA | 1.29 ± 0.043 | 0.0448 ± 0.01
AGGACCUAGAGCUUGCAAAGUAUUUAGUUA | 1.17 ± 0.054 | 0.0284 ± 0.0069
UGGACCUACAGCUUGCAUAGAAUUUUCAAA | 0.239 ± 0.048 | –
UGGACCUUCUGCUUGCAUAGUAUUUAGUUA | 1.3 ± 0.066 | 0.0534 ± 0.0096
AUGGACCUACAGCUUGCAUAGUAUUUAGUUA | 1.34 ± 0.088 | 0.0872 ± 0.018
UGGACCUACAGCCUGCAUAGUAUUUAGUUA | 1.34 ± 0.048 | 0.0741 ± 0.013
UCCUGGAACAGCGUUGCAUAGUAUUUAGUUA | 0.939 ± 0.055 | 0.0303 ± 0.0056
AGGACCUACAGCUUGACAUAGUAUUUAGUUA | 1.07 ± 0.093 | 0.0105 ± 0.0047
UCGACCUACGGCUUGCAUAGUAUUUAGUUA | 1.35 ± 0.053 | 0.069 ± 0.011
UGGACCCUACAGCUUGCAUAGUAUUUAGUUA | 1.42 ± 0.074 | 0.0808 ± 0.015
UCCUGGAUGUGCUUGACAUAGUAUUUAGUUA | 0.0551 ± 0.0082 | –
UCCUGCUACAGCUUGCAUGGUAUUUAGUUA | 1.2 ± 0.1 | 0.0413 ± 0.0095

Sequence | pre-steady-state target cleavage rate [1] | pre-steady-state target cleavage rate [2]
UCCUCCUACAGCUUGCAUACUAUUAAGUUA | 0.147 ± 0.022 | 0.00892 ± 0.0014
AGGACCUACAGCUUGGAUAGUAUUUAGUUA | 1.67 ± 0.052 | 0.0813 ± 0.013
AGCAGCUACAGCUUGCAUAGUAUUUAGUUA | 1.37 ± 0.067 | 0.079 ± 0.016
UGGACCUACAGCUUGCUUAGUAUUAAGUUA | 0.454 ± 0.041 | 0.012 ± 0.0028
UCGAGCUAGAGCUUGCAUAGUAUUUAGUUA | 0.962 ± 0.051 | 0.0483 ± 0.0092
UCCACCUAUCAGCUUGCAUAGUAUUUAGUUA | 1.01 ± 0.037 | 0.0531 ± 0.011
UCCACCUACUGCUUGCUUAGUAUUUAGUUA | 0.816 ± 0.029 | 0.0276 ± 0.0058
UCCUGGAUGUCGAACCAUAGAUUUAGUUA | < 0.0001 | –
AGGAGGUACAGCUUGCAUAGUAUUUAGAAA | 0.324 ± 0.044 | 0.0123 ± 0.0037
UCCUCCUACAGCUUGCAAAGUAUUUACAAA | 0.267 ± 0.036 | 0.00344 ± 0.0031
UGGACCUACAGCAAGCAUAGUAUUUACAAA | 0.273 ± 0.051 | –
UCCUCCUACAGCAUGGAUAGUAUUUAGUUA | 1.38 ± 0.067 | 0.0219 ± 0.0037
AGGACCAACAGCUUCCAUAGUAUUUAGUUA | 0.0962 ± 0.019 | 0.00538 ± 0.0017
UGGAACUACAGCUUGCAUAGUAUUUAGUUA | 1.09 ± 0.041 | 0.0698 ± 0.011
AGGACCUACAGCGUUGCAUAGUAUUUAGUUA | 1.21 ± 0.086 | 0.0748 ± 0.015
UGGACCUACAGCUUCCAUAGUAAUUAGUUA | 0.0113 ± 0.0031 | –
UGGACCUACAGCUUGCAUAGUUAAUAGAAA | 0.0323 ± 0.01 | –
UCCUGCUACUGCUUGGAUAGUAUUUAGUUA | 0.969 ± 0.077 | 0.0353 ± 0.0055
UGGACCUACAGAUUGCAUAGUAUUUAGUUA | 1.12 ± 0.11 | 0.042 ± 0.0077
UCGACGUACACCUUGCAUAGUAUUUAGUUA | 1.23 ± 0.026 | 0.0575 ± 0.0089
